Results from PubChem BioAssay (NCATS).
Inconclusive results are not listed. Activity calls are given as the source filed them. Unless noted, calls follow the shape of the full dose curve.

Experiments:
[1] = biological target: Estrogen receptor (Homo sapiens) (UniProt P03372); assay: qHTS assay for small molecule agonists of estrogen receptor alpha signaling (AID 588514); conditions: ER-alpha-UAS-bla HEK293, beta-lactamase ratio, 18 h; series mostly up to 76.8 µM; also: nearly all actives have a fitted effect of over 70% in size; also: potency is read from the fitted curve at half-maximal effect;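 as to activation: 0% = vehicle only and 100% = reference agonist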
Sequence of Estrogen receptor (Homo sapiens) (P03372 whole entry, looked up): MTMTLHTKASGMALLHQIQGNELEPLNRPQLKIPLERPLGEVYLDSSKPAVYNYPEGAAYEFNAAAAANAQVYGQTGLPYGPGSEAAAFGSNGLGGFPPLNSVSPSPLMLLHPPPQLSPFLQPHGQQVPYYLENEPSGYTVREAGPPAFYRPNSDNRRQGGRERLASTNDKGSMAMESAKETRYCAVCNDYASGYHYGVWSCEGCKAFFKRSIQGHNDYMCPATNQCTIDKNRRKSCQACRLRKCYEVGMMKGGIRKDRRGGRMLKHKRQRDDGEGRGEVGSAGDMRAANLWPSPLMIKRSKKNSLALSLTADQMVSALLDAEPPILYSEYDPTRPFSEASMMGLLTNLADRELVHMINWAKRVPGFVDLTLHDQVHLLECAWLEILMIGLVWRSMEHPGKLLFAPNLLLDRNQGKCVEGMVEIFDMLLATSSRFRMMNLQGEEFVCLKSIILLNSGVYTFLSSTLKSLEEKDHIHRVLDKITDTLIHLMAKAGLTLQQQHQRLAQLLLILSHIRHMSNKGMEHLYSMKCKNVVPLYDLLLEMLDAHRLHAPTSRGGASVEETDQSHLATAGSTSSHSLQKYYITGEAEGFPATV
How it was run: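 Fluorescence from CCF4 cleavage reports ER-alpha-driven beta-lactamase expression in HEK 293 cells treated 18 hrs at 37 C. Data normalized to 17-beta-estradiol (20 nM) and DMSO, fitted to Hill equation.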

[2] = biological target: Androgen receptor (Homo sapiens) (UniProt P10275); assay: qHTS assay for small molecule agonists of androgen receptor signaling (AID 588515; active = well fitted curve in the direction sought with a large enough effect in the signal ratio, with a control signal flat; the % refers to the signal ratio; also: % is scaled to controls: 0 for no effect and ±100 for the full control effect); conditions: AR-UAS-bla HEK293, beta-lactamase ratio, agonist 16 h; activation: stronger effect = higher value
Sequence of Androgen receptor (Homo sapiens) (P10275 whole entry, looked up): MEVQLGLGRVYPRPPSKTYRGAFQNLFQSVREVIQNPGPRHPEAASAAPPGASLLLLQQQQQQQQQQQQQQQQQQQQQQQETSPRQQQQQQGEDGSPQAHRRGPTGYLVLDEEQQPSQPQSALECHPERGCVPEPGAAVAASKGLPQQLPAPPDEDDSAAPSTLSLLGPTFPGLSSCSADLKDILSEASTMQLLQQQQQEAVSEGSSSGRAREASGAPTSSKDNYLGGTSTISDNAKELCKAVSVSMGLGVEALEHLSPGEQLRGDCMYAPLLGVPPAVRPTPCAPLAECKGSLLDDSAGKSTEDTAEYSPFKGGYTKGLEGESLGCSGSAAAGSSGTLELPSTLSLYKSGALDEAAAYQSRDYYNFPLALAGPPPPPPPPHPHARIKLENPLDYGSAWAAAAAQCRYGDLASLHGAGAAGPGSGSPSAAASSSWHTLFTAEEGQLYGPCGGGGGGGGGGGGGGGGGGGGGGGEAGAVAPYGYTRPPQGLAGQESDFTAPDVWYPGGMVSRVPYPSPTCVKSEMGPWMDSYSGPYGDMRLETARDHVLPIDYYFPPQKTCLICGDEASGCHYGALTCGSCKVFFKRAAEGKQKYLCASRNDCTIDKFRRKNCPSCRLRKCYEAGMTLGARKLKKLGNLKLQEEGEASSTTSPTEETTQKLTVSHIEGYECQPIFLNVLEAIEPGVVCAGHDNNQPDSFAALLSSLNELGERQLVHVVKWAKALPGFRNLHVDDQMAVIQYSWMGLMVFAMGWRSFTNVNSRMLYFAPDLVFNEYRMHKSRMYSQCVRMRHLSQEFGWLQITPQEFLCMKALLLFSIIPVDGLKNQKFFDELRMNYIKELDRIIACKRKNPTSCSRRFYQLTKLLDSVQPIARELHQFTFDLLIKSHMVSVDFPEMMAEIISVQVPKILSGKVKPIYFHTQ
How it was run: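 Stimulation of an AR-responsive β-lactamase reporter in GripTite HEK293 cells was measured after 16 h compound exposure at 37 °C, via CCF4 fluorescence after 2 h RT. EC50 from Hill fits, normalized to R1881 at 30 nM.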

[3] = biological target: Androgen receptor (Homo sapiens) (UniProt P10275); assay: qHTS assay for small molecule antagonists of androgen receptor signaling (AID 588516; active = well fitted curve in the direction sought with a large enough effect in the signal ratio, with a control signal flat, not every such curve was filed as active; the % refers to the signal ratio; also: % is scaled to controls: 0 for no effect and ±100 for the full control effect); conditions: AR-UAS-bla HEK293, beta-lactamase ratio, antagonist mode, 16 h; series mostly up to 76.8 µM
How it was run: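 AR-UAS-bla-GripTite HEK 293 cells (2000/well, 5 h at 37 C) received compound titrations, then R1881 at 10 nM final; after 16 h at 37 C, CCF4 dye 2 h RT, beta-lactamase fluorescence read; IC50 from Hill fits.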

[4] = biological target: Bile acid receptor (Homo sapiens) (UniProt Q96RI1); assay: qHTS assay for small molecule antagonists of farnesoid X receptor signaling (AID 588526); conditions: HEK293T FXR-UAS-bla, beta-lactamase ratio, antagonist mode; series mostly up to 76.7 µM; also: % is scaled to controls: 0 for no effect and ±100 for the full control effect
Sequence of Bile acid receptor (Homo sapiens) (Q96RI1 whole entry, looked up): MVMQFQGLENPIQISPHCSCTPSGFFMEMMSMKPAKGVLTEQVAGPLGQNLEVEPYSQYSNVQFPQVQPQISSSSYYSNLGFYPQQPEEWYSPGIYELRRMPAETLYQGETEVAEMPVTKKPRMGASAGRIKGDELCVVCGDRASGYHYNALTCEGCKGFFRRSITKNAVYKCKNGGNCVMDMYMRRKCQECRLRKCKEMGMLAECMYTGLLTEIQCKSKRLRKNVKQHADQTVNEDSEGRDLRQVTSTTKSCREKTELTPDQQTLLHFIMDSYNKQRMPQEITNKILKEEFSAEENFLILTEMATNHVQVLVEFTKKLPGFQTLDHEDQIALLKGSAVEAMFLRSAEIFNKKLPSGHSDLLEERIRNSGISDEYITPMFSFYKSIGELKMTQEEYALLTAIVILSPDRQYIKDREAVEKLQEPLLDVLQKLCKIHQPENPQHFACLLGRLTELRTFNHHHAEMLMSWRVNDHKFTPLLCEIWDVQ
How it was run: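 Antagonist mode: titrated compounds tested against chenodeoxycholic acid stimulation (normalized to 50 uM CDCA and DMSO) in GeneBLAzer HEK293T cells for 16 h. Beta-lactamase read by CCF4 fluorescence; IC50 from Hill fits.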

[5] = biological target: Peroxisome proliferator-activated receptor delta (Homo sapiens) (UniProt Q03181); assay: qHTS assay for small molecule antagonists of peroxisome proliferator-activated receptor delta signaling (AID 588535; active = well fitted inhibition curve with a large enough effect in the signal ratio, with a control signal flat, not every such curve was filed as active; the % refers to the signal ratio); conditions: HEK293T PPARd-UAS-bla, beta-lactamase FRET ratio, 18 h; series mostly up to 76.7 µM
Sequence of Peroxisome proliferator-activated receptor delta (Homo sapiens) (Q03181 whole entry, looked up): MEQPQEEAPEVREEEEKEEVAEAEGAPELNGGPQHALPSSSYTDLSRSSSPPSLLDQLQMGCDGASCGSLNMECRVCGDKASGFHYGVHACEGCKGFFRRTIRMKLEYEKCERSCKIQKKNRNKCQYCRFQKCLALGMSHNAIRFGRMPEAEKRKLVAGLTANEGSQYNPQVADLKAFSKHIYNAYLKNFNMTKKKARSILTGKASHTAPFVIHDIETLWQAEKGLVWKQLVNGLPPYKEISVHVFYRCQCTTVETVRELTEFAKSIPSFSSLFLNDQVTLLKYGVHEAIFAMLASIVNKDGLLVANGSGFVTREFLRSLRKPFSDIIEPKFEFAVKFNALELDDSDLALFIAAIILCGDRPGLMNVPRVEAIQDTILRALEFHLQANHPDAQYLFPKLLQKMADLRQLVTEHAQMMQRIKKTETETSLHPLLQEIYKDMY
How it was run: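 Beta-lactamase reporter read-out (405 nm excitation, 460/530 nm emission) after CCF4 loading for 2 hrs at RT. HEK293T PPAR-delta-UAS-bla cells, 2% charcoal/dextran FBS, compounds for 18 hrs at 37 C. Hill fit gave IC50 and efficacy.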

[6] = biological target: Vitamin D3 receptor (Homo sapiens) (UniProt P11473); assay: qHTS assay for small molecule antagonists of vitamin D receptor signaling (AID 588541); conditions: HEK293T VDR-UAS-bla, beta-lactamase ratio, antagonist mode; series mostly up to 76.7 µM; also: potency is read from the fitted curve at half-maximal effect
Sequence of Vitamin D3 receptor (Homo sapiens) (P11473 whole entry, looked up): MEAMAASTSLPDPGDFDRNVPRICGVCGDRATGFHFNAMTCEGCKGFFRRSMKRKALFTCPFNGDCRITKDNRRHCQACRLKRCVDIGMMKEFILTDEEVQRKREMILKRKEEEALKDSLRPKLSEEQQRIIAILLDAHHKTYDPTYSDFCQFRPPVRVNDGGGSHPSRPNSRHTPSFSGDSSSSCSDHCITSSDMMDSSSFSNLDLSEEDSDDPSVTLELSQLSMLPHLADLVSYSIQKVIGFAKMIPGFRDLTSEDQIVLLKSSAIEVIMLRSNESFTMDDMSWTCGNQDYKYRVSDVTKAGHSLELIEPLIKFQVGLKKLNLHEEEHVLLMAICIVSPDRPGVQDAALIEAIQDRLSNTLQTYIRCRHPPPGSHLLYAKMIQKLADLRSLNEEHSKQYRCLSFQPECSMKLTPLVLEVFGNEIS
How it was run: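 VDR-UAS-bla HEK293T cells in 2% charcoal-stripped FBS were stimulated with 1-alpha,25-dihydroxyvitamin D3 (3 nM final) plus compound for 16 h at 37 C. The beta-lactamase CCF4 readout was normalized to 50 nM agonist and DMSO, and Hill fits gave IC50.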

[7] = biological target: Vitamin D3 receptor (Homo sapiens) (UniProt P11473); assay: qHTS assay for small molecule agonists of vitamin D receptor signaling (AID 588543); conditions: HEK293T VDR-UAS-bla, beta-lactamase ratio, 16 h; series mostly up to 76.8 µM;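 also: 0% = DMSO basal and 100% = reference agonist control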
How it was run: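 GeneBLAzer VDR-UAS-bla HEK293T cells in 2% charcoal-stripped FBS medium were dosed with compound titrations for 16 h at 37 °C; CCF4 β-lactamase readout (405 nm ex, 460/530 nm em). EC50 and efficacy from Hill fits, normalized to 50 nM calcitriol (100%) and DMSO (0%).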

[8] = biological target: Estrogen receptor (Homo sapiens) (UniProt P03372); assay: qHTS assay for small molecule antagonists of estrogen receptor alpha signaling (AID 588513; active = well fitted curve in the direction sought with a large enough effect in the signal ratio, with a control signal flat, not every such curve was filed as active; the % refers to the signal ratio; also: potency is read from the fitted curve at half-maximal effect); conditions: ER-alpha-UAS-bla HEK293, beta-lactamase ratio, antagonist mode; series mostly up to 76.9 µM
How it was run: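 ER-alpha-UAS-bla GripTite HEK 293 cells in medium with 2% charcoal/dextran-treated FBS were preincubated 4 h at 37 C, dosed with compound (1:2 titration), stimulated with 0.5nM 17-beta-estradiol for 18 h, then read by CCF4 beta-lactamase fluorescence.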

[9] = biological target: Glucocorticoid receptor (Homo sapiens) (UniProt P04150); assay: qHTS assay for small molecule antagonists of glucocorticoid receptor signaling (AID 588533; active = well fitted inhibition curve with a large enough effect in the signal ratio, with a control signal flat, not every such curve was filed as active; the % refers to the signal ratio; also: % is scaled to controls: 0 for no effect and ±100 for the full control effect); conditions: HeLa MMTV-bla, GRE beta-lactamase ratio, antagonist mode, 18 h; series mostly up to 76.8 µM
Sequence of Glucocorticoid receptor (Homo sapiens) (P04150 whole entry, looked up): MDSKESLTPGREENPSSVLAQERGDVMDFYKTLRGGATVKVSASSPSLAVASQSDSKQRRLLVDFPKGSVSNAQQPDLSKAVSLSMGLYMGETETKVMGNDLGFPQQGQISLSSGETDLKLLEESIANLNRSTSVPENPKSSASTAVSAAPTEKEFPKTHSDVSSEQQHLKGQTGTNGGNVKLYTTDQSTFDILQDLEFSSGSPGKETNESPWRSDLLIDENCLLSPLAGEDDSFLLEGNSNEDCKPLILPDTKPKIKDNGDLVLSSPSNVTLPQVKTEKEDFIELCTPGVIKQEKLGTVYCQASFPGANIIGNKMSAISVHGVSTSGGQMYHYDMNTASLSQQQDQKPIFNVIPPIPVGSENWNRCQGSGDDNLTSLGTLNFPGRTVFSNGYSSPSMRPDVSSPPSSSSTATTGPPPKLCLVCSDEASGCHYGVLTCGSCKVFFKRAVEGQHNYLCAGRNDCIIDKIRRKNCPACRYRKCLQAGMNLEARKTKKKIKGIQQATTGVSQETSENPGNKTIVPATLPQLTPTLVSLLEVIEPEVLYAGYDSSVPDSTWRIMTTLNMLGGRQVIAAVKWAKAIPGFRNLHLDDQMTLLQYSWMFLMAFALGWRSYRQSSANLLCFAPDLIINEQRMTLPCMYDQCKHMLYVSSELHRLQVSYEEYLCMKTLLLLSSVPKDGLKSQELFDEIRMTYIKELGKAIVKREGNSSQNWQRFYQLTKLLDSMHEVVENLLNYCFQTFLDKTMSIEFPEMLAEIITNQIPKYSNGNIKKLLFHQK
How it was run: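 Antagonist-mode qHTS: compound titrations added to GRE-bla HeLa cells, then dexamethasone 2 nM final; 18 h, 37 C. CCF4 FRET fluorescence normalized to dexamethasone and DMSO; IC50 from Hill fit.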

[10] = qHTS assay for small molecule agonists of the antioxidant response element (ARE) signaling pathway (AID 651741; active = well fitted activation curve with a large enough effect in the signal ratio; the % refers to the signal ratio; also: potency is read from the fitted curve at half-maximal effect; as to activation: % of control where 0% means no effect); conditions: HepG2 ARE-bla reporter, beta-lactamase FRET ratio, 16 h; series mostly up to 96 µM
How it was run: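 HepG2 ARE-bla reporter cells, 2,000/well; 5 h settle at 37 C/5% CO2; compound pin transfer (23 nL, DMSO); 16 h at 37 C; LiveBLAzer B/G FRET substrate, 2 h RT; fluorescence intensity read.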

Cl[Si](Cl)(Cl)c1ccccc1
inactive: Potency [1] | activation [2] 7.73% | outcome [3] | Potency [4] | Potency [5] | Potency [6] | outcome [7]

Cc1ccc(Cl)cc1Cl
inactive: Potency [8] | Potency [9] | outcome [7] | Potency [10]

OCCC(F)(F)C(F)(F)C(F)(F)C(F)(F)C(F)(F)C(F)(F)C(F)(F)C(F)(F)F
inactive: Potency [8] | activation [2] 13.8% | outcome [3] | Potency [5] | Potency [6] | outcome [7] | Potency [10]

CCOC(=O)COc1cc(-n2ncc(C(F)(F)F)c(C)c2=O)c(F)cc1Cl
inactive: Potency [8] | activation [2] -1.68% | Potency [6] | outcome [7]

CC1COCc2cc3c(cc21)C(C)(C)C(C)C3(C)C (stereo not given)
active: Potency [1] 11.2 µM
inactive: activation [2] 12.8% | outcome [3] | Potency [4] | Potency [9] | Potency [5] | Potency [6] | outcome [7] | Potency [10]

CC(=O)OC1CCC(C(C)(C)C)CC1 (stereo not given)
inactive: Potency [8] | activation [2] 3% | outcome [3] | Potency [9] | Potency [6] | outcome [7] | Potency [10]

C[Si]1(C)N[Si](C)(C)N[Si](C)(C)N1
inactive: Potency [8] | Potency [1] | Potency [10]

CC(C)(C)c1n[nH]c(=O)n(N)c1=O
inactive: Potency [8] | activation [2] 8.74% | outcome [3] | Potency [4] | Potency [5] | Potency [6] | outcome [7]

Cc1ccc(N=Nc2c(O)ccc3ccccc23)c([N+](=O)[O-])c1
inactive: Potency [1] | activation [2] 8.82% | outcome [3] | Potency [4] | Potency [9] | Potency [5] | Potency [6] | outcome [7]
active: Potency [10] 24.3 µM

CC(C)CCCCCCc1ccc(OCCOCCO)cc1
active: Potency [8] 28.2 µM [inhibitor]

Cc1ccc(C(C)(C)C)c(O)c1
inactive: Potency [8] | Potency [4] | Potency [6] | outcome [7]

CSC(=O)c1cccc2nnsc12
inactive: Potency [8] | activation [2] -3.36% | outcome [3] | Potency [5] | Potency [6] | outcome [7]

Oc1ccc2ccccc2c1N=Nc1ccccc1
inactive: Potency [8] | Potency [4]

CCCCCCCCCCCCCCCCN(C)C
inactive: Potency [8] | activation [2] 8.77% | outcome [3] | Potency [9] | Potency [10]

O=C(O)c1cccc(C(=O)O)c1
inactive: Potency [8] | Potency [9] | Potency [5] | Potency [10]

CCCCCCCCCCCCO
inactive: Potency [8] | Potency [4] | Potency [5] | outcome [7]

C=C(C)C(=O)OCCC[Si](OC)(OC)OC
inactive: Potency [8] | Potency [9] | Potency [5] | Potency [10]

O=S(=O)(O)c1cc(S(=O)(=O)O)c2c(N=Nc3ccccc3)c(O)ccc2c1
inactive: Potency [8] | Potency [4] | Potency [9] | Potency [5] | Potency [6] | Potency [10]

CCCCCCCCC(=O)O
inactive: Potency [8] | Potency [5]

CC1(C)C(C=C(Cl)Cl)[C@H]1C(=O)OCc1cccc(Oc2ccccc2)c1 (stereo not given in full)
inactive: Potency [8] | activation [2] -0.893% | outcome [3] | Potency [6]

CCCCCCCCCCCCCCO
inactive: Potency [8] | Potency [1] | Potency [6] | outcome [7]

COC(=O)c1ccc(C(=O)OC)cc1
inactive: Potency [8] | Potency [1] | Potency [6]

CC(C)(C)c1ccc(O)c(C(C)(C)C)c1
inactive: Potency [8] | Potency [4] | Potency [9] | outcome [7]

C[Si](C)(C)N[Si](C)(C)C
inactive: Potency [8] | Potency [6] | outcome [7]

COc1ccc(OC)c(OC)c1
inactive: Potency [8] | Potency [4] | Potency [6] | Potency [10]

CN(C)c1nc(=O)n(C2CCC(O)CC2)c(=O)n1C (stereo not given)
inactive: Potency [1] | activation [2] 6.02% | outcome [3] | Potency [4] | Potency [9] | Potency [5] | Potency [6] | outcome [7] | Potency [10]

CSc1ccc(Cl)cc1
inactive: Potency [1] | activation [2] -7.93% | outcome [3] | Potency [4] | Potency [9] | Potency [5] | Potency [6] | outcome [7] | Potency [10]

CCCOC(=O)c1ccc(C(=O)OCCC)nc1
inactive: Potency [8] | activation [2] -11.4% | outcome [3] | Potency [4] | Potency [6] | outcome [7]

CCC(=O)C1C(=O)CC(C(=O)O)CC1=O (stereo not given)
inactive: Potency [8] | activation [2] -3.36% | Potency [4] | Potency [6] | outcome [7]

CCOC(=O)CCCCCCCCC(=O)OCC
inactive: Potency [8] | Potency [1] | Potency [6] | Potency [10]

NCCCCCCCCCCC(=O)O
inactive: Potency [8] | activation [2] 0.655% | outcome [3] | Potency [4] | Potency [9] | Potency [6] | outcome [7] | Potency [10]

COc1ccccc1NC(=O)CC(C)=O
inactive: Potency [8] | Potency [5] | Potency [6] | outcome [7] | Potency [10]

CO/N=C1\C[C@]2(C[C@@H]3C[C@@H](C/C=C(\C)C[C@@H](C)/C=C/C=C4\CO[C@@H]5[C@H](O)C(C)=C[C@@H](C(=O)O3)[C@]45O)O2)O[C@H](/C(C)=C/C(C)C)[C@H]1C
active: Potency [8] 7.94 µM [inhibitor] | Potency [6] 17.8 µM
